# “And” between values parts separate entries of the source, which are not always exact repeats. Equal values may be shown once. Inconclusive results are not listed. The source made the active and inactive calls.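 Rule for the calls, unless noted: active = normalized viability below 100% at a tested concentration; inactive = the rest.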
# Tests used:
# [1] = stimulators of nuclear beta-catenin in C2C12, primary screen, imaging, WNT3A-conditioned medium, mouse C2C12, NPC library (AID 1117326; in the data active = nuclear beta-catenin stimulation mostly above about 4.2%, no sharp cut-off; inactive = mostly below about 10%); conditions: stronger effect = higher value
# [2] = stimulators of insulin release from INS-1E, primary screen, cell-based, 5 mM glucose, NPC library (AID 1117329;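 active = compound raises insulin release from rat beta cells at 5 mM glucose, no numeric limit stated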); conditions: rat INS-1E insulin secretion, at 10 µM, stronger effect = higher value
# [3] = growth inhibition of GSK3B-pretreated HCT116 cells – cell-based, CellTiter-Glo, 0.2 to 20 µM (AID 1117336;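 active = compounds lowering colon cancer cell viability after pretreatment blocking the GSK3B kinase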); conditions: HCT116 viability after GSK3B inhibitor, at 20 µM, stronger effect = higher value
# [4] = inhibition of endothelial tube formation, primary screen, imaging, VEGF stimulated, CD31 staining, tube area, NPC library (AID 1117340;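 active = compound that reduces growth-factor-driven endothelial tube area in a mixed cell culture, no cutoff stated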); conditions: VEGF-stimulated ADSC/ECFC co-culture, at 10 µM, stronger effect = higher value
# [5] = glucagon-like peptide 1 release enhancers, primary assay, NCI-H716 cell line, NPC library (AID 1117341;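 active = compound raises GLP1 secretion from the human gut endocrine cells, with no numeric limit stated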); conditions: NCI-H716 cells, at 10 µM, stronger effect = higher value
# [6] = HCT116 colon cancer cell growth inhibition, primary screen, CellTiter-Glo luminescence, NPC library (AID 1117342;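 active = compounds that lower survival of HCT116 colon cancer cells in the luminescence readout, no numeric limit stated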); conditions: at 20 µM (top of the series)
# [7] = CellTiter-Glo luminescent readout of SW480 viability loss, NPC library primary (AID 1117343;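 active = compounds that lower viability of the colon cancer cells in the luminescence readout, with no numeric limit stated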); conditions: CellTiter-Glo luminescence; at 20 µM (top of the series) unless noted
# [8] = decreased DLD-1 cellular survival, CellTiter-Glo luminescent readout, NPC compound collection, primary HTS (AID 1117346;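 active = compounds that lower survival of DLD-1 colon cancer cells in the luminescence readout, no cutoff given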); conditions: DLD-1 viability, CellTiter-Glo luminescence; at 20 µM (top of the series)
# [9] = growth inhibition of DIPG glioma cells, dose response, cell-based, SU-DIPG-XVII, MIPE5.0, CellTiter-Glo, qHTS (AID 1347060; cut-off not given, nearly all actives have AC50 up to about 26 µM;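 for AC50: cells exposed to compound for 48 hours before viability readout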); conditions: SU-DIPG-XVII viability, CellTiter-Glo ATP luminescence
# [10] = growth inhibition of DIPG glioma cells, dose response, cell-based, SU-DIPG-XIII, MIPE4.0, CellTiter-Glo, qHTS (AID 1347061; cut-off not given, nearly all actives have AC50 up to about 37 µM;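 note: cells exposed to compound for 48 hours before readout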); conditions: SU-DIPG-XIII viability, CellTiter-Glo ATP luminescence
# [11] = SU-DIPG-XXV glioma cell viability, MIPE5.0 library, qHTS (AID 1347068; cut-off not given, nearly all actives have IC50 up to about 30 µM)
# [12] = sensitizers of A549 cells to miR-34 induction, primary screen, imaging, A549 dox-inducible miR-34, nuclei and caspase counts (AID 1347080;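 active = compounds whose cell count with miR-34 switched on is under 0.7 times the count with it off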); conditions: A549 miR-34 inducible, Hoechst nuclei count, 48 h
# [13] = survival rescue of mitochondrial mutant cells in low glucose, primary screen, MELAS cybrids, Rieske KO mouse fibroblasts, CellTiter-Glo (AID 1508586;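 active = mean z-score across replicates of 1.96 or higher in either the MELAS or the Rieske mutant cell line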;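 note: z relative to plate mean and SD of compound and empty wells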)
# [14] = liver-stage malaria parasite growth inhibition, primary screen, cell-based, HepG2, luciferase luminescence, HepG2 viability (AID 624349; in the data active = parasite load remaining mostly below about 12%, no sharp cut-off; inactive = mostly above about 10%;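 note: 100% = mean of DMSO negative control wells on the same plate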); conditions: P. berghei liver stage in HepG2, luciferase luminescence, concentration not given here; parasite load remaining: stronger effect = lower value; viability: measured here: HepG2 viability without parasites
# [15] = SU-DIPG-VI glioma cell viability, MIPE4.0 library, CellTiter-Glo luminescence, qHTS (AID 1347066; cut-off not given, nearly all actives have AC50 up to about 30 µM;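 note: cells exposed to compound for 48 hours before readout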); conditions: CellTiter-Glo ATP luminescence
# [16] = ovarian cancer cell viability with rucaparib, profiling panel, oncology-focused library, rucaparib conditional (AID 1508598); conditions: patient-derived ovarian cancer cells, CellTiter-Glo viability, 144 h, stronger effect = lower value
# [17] = viability rescue of complex I mutant cybrids, primary screen, cell-based, galactose medium, ATP luminescence (AID 1645843;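 active = z-score of at least 1.8 in each of two replicates, scored against plate mean and spread of sample wells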;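 note: positive z means more ATP and so rescue of galactose-driven cybrid death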); conditions: complex I mutant cybrid cells, 72 h, stronger effect = higher value
# [18] = molecular target: NAD(+) hydrolase SARM1 (Homo sapiens) (UniProt Q6SZW1); assay: SARM1 TIR NADase inhibitors, cell lysate, NAD-Glo luminescence (AID 1508614;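 active = compound whose remaining NAD level is above about 45 nM, limit read from the data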;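 note: higher remaining NAD means stronger inhibition of SARM1 NADase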); conditions: SAM-TIR HEK293T lysate NADase, at 1 µM, stronger effect = higher value
# [19] = stronger effect = lower value, cell number ratio, induced over uninduced
# [20] = measured here: relative caspase fold change +Dox/-Dox
# [21] = measured here: total cells with miR-34 induction, stronger effect = lower value
# [22] = measured here: total cells without miR-34 induction
# [23] = MELAS cybrid survival, CellTiter-Glo 48 h, stronger effect = higher value
# [24] = Rieske KO mouse fibroblast survival, CellTiter-Glo 72 h
# Chain of NAD(+) hydrolase SARM1 (Homo sapiens) (Q6SZW1 whole entry, looked up): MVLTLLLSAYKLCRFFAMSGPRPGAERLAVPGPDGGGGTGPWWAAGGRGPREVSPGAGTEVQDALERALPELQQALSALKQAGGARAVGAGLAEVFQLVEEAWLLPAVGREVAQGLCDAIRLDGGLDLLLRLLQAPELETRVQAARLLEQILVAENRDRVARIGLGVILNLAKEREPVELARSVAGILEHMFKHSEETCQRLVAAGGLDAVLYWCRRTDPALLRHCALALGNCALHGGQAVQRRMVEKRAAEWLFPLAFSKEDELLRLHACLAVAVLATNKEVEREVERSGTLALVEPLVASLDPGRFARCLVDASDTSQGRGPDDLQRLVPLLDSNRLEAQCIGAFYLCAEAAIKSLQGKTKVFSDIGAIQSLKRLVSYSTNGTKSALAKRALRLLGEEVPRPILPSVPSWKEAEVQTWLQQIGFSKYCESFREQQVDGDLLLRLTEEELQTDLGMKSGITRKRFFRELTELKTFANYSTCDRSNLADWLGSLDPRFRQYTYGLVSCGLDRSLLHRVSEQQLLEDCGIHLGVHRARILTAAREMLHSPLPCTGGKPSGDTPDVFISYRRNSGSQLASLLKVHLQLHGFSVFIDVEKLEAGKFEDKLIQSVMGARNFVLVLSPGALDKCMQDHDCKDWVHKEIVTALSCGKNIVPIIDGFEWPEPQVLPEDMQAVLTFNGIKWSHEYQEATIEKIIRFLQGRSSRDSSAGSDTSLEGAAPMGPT
compound,measurement,setting,value
CC(C)OC(=O)C(C(=O)OC(C)C)=C1SC=CS1,nuclear beta-catenin stimulation,[1]; at 10 µM,1.3% (inactive)
same,nuclear beta-catenin stimulation,"[1]; stimulation, at 2 µM",0.1%
same,insulin secretion stimulation,[2],0.3% (inactive)
same,viability decrease,[3],3.95% (inactive)
same,tube area decrease,[4],4.8% (inactive)
same,GLP1 secretion stimulation,[5],3.5% (inactive)
same,inhibition of viability,[6],-0.1% (inactive)
same,viability decrease (inhibition),[7],6.3% (inactive)
same,viability decrease (inhibition),[8],8.2% (inactive)
same,outcome,[9],inactive
same,outcome,[10],inactive
same,outcome,[11],inactive
same,fold change,[12]; [19],0.9 (inactive)
same,fold change,[12]; [20],0.974
same,cell count,[12]; [21],7660
same,cell count,[12]; [22],8520
same,z-score,[13]; [23],-0.382 (inactive)
same,z-score,[13]; [24],0.382
Clc1ccc(Nc2nnc(Cc3ccncc3)c3ccccc23)cc1,parasite load remaining,[14],24.4% (inactive)
same,viability,[14],144%
same,nuclear beta-catenin stimulation,[1]; at 10 µM,-2.6% (inactive)
same,nuclear beta-catenin stimulation,"[1]; stimulation, at 2 µM",-0.4%
same,insulin secretion stimulation,[2],9.3% (inactive)
same,viability decrease,[3],76.2% (active)
same,tube area decrease,[4],104% (active)
same,GLP1 secretion stimulation,[5],-2.6% (inactive)
same,inhibition of viability,[6],36% (inactive)
same,viability decrease (inhibition),[7],51.3% (active)
same,viability decrease (inhibition),[8],35.7% (inactive)
same,AC50,[9],16.6 µM (active)
same,outcome,[10],inactive
same,outcome,[15],inactive
same,outcome,[11],inactive
same,fold change,[12]; [19],0.99 (inactive) and 0.927 (inactive)
same,fold change,[12]; [20],0.974 and 0.999
same,cell count,[12]; [21],4800 and 8110
same,cell count,[12]; [22],4850 and 8750
same,z-score,[13]; [23],-0.464 (inactive) and -0.665 (inactive) and -0.288 (inactive)
same,z-score,[13]; [24],0.486 and -0.638 and 0.713
same,viability,"[16]; at 0.000305 µM, OCI-C5x cells, with rucaparib 10 µM, 100% = cells with rucaparib alone",121% (inactive)
same,viability,"[16]; at 0.000305 µM, OCI-C5x cells, without rucaparib",86.5% (active)
same,viability,"[16]; at 0.000305 µM, OCI-P5x cells, with rucaparib 20 µM, 100% = cells with rucaparib alone",94.6% (active)
same,viability,"[16]; at 0.000305 µM, OCI-P5x cells, without rucaparib",89.3% (active)
same,viability,"[16]; at 0.00122 µM, OCI-C5x cells, with rucaparib 10 µM, 100% = cells with rucaparib alone",125% (inactive)
same,viability,"[16]; at 0.00122 µM, OCI-C5x cells, without rucaparib",97.1% (active)
same,viability,"[16]; at 0.00122 µM, OCI-P5x cells, with rucaparib 20 µM, 100% = cells with rucaparib alone",102% (inactive)
same,viability,"[16]; at 0.00122 µM, OCI-P5x cells, without rucaparib",94.6% (active)
same,viability,"[16]; at 0.00488 µM, OCI-C5x cells, with rucaparib 10 µM, 100% = cells with rucaparib alone",117% (inactive)
same,viability,"[16]; at 0.00488 µM, OCI-C5x cells, without rucaparib",98.5% (active)
same,viability,"[16]; at 0.00488 µM, OCI-P5x cells, with rucaparib 20 µM, 100% = cells with rucaparib alone",99.2% (active)
same,viability,"[16]; at 0.00488 µM, OCI-P5x cells, without rucaparib",100% (inactive)
same,viability,"[16]; at 0.0195 µM, OCI-C5x cells, with rucaparib 10 µM, 100% = cells with rucaparib alone",121% (inactive)
same,viability,"[16]; at 0.0195 µM, OCI-C5x cells, without rucaparib",99.4% (active)
same,viability,"[16]; at 0.0195 µM, OCI-P5x cells, with rucaparib 20 µM, 100% = cells with rucaparib alone",102% (inactive)
same,viability,"[16]; at 0.0195 µM, OCI-P5x cells, without rucaparib",95.6% (active)
same,viability,"[16]; at 0.0781 µM, OCI-C5x cells, with rucaparib 10 µM, 100% = cells with rucaparib alone",114% (inactive)
same,viability,"[16]; at 0.0781 µM, OCI-C5x cells, without rucaparib",98.5% (active)
same,viability,"[16]; at 0.0781 µM, OCI-P5x cells, with rucaparib 20 µM, 100% = cells with rucaparib alone",101% (inactive)
same,viability,"[16]; at 0.0781 µM, OCI-P5x cells, without rucaparib",95.5% (active)
same,viability,"[16]; at 0.313 µM, OCI-C5x cells, with rucaparib 10 µM, 100% = cells with rucaparib alone",125% (inactive)
same,viability,"[16]; at 0.313 µM, OCI-C5x cells, without rucaparib",110% (inactive)
same,viability,"[16]; at 0.313 µM, OCI-P5x cells, with rucaparib 20 µM, 100% = cells with rucaparib alone",100% (inactive)
same,viability,"[16]; at 0.313 µM, OCI-P5x cells, without rucaparib",105% (inactive)
same,viability,"[16]; at 1.25 µM, OCI-C5x cells, with rucaparib 10 µM, 100% = cells with rucaparib alone",129% (inactive)
same,viability,"[16]; at 1.25 µM, OCI-C5x cells, without rucaparib",115% (inactive)
same,viability,"[16]; at 1.25 µM, OCI-P5x cells, with rucaparib 20 µM, 100% = cells with rucaparib alone",105% (inactive)
same,viability,"[16]; at 1.25 µM, OCI-P5x cells, without rucaparib",94.9% (active)
same,viability,"[16]; at 5 µM, OCI-C5x cells, with rucaparib 10 µM, 100% = cells with rucaparib alone",128% (inactive)
same,viability,"[16]; at 5 µM, OCI-C5x cells, without rucaparib",142% (inactive)
same,viability,"[16]; at 5 µM, OCI-P5x cells, with rucaparib 20 µM, 100% = cells with rucaparib alone",95.2% (active)
same,viability,"[16]; at 5 µM, OCI-P5x cells, without rucaparib",99.5% (active)
same,z-score,[17],1.34 (inactive)
CSCC[C@H](NC(=O)[C@H](Cc1c[nH]c2ccccc12)NC(=O)CCNC(=O)OC(C)(C)C)C(=O)N[C@@H](CC(=O)O)C(=O)N[C@@H](Cc1ccccc1)C(N)=O,nuclear beta-catenin stimulation,[1]; at 10 µM,0.1% (inactive)
same,nuclear beta-catenin stimulation,"[1]; stimulation, at 2 µM",1.3%
same,insulin secretion stimulation,[2],0.8% (inactive)
same,viability decrease,[3],-19% (inactive)
same,tube area decrease,[4],5.2% (inactive)
same,GLP1 secretion stimulation,[5],0.3% (inactive)
same,inhibition of viability,[6],-11.9% (inactive)
same,viability decrease (inhibition),[7],23.6% (inactive)
same,viability decrease (inhibition),[8],-23.3% (inactive)
same,outcome,[9],inactive
same,AC50,[10],0.935 µM (active)
same,outcome,[15],inactive
same,outcome,[11],inactive
same,remaining NAD,[18],10 nM (inactive)

# From PubChem BioAssay
